# Results filed as inconclusive are left out. The source made the active and inactive calls. Calls follow the shape of the dose curve; as a rule, active = well fitted inhibition curve with a large enough effect; inconclusive = small, poorly fitted or top-dose-only effect; inactive = flat fitted curve, though single readings scatter.
# Target: Voltage-gated inwardly rectifying potassium channel KCNH2 (Homo sapiens) (UniProt Q12809)
# Assay: qHTS Assay for Small Molecule Inhibitors of the Human hERG Channel Activity (AID 588834);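 also: lower thallium flux fluorescence means stronger hERG block; nearly all actives have a fitted effect of over 50% in size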; as to activity change, negative = inhibition: top concentration of the series differs between compounds; % is scaled to controls: 0 for no effect and ±100 for the full control effect
# Conditions: U2OS BacMam hERG, FluxOR thallium flux fluorescence; series mostly up to 46.1 µM; activity change, negative = inhibition: at the top concentration
# In short: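 U2OS cells transduced with hERG via BacMam (MOI ~100), plated 2000/well, loaded with FluxOR thallium dye, compound ~10 min, then stimulation buffer; fluorescence decrease read kinetically; AC50 from Hill fits.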
# Potency is read from the fitted curve at half-maximal effect.
# Sequence of Voltage-gated inwardly rectifying potassium channel KCNH2 (Homo sapiens) (Q12809 whole entry, looked up): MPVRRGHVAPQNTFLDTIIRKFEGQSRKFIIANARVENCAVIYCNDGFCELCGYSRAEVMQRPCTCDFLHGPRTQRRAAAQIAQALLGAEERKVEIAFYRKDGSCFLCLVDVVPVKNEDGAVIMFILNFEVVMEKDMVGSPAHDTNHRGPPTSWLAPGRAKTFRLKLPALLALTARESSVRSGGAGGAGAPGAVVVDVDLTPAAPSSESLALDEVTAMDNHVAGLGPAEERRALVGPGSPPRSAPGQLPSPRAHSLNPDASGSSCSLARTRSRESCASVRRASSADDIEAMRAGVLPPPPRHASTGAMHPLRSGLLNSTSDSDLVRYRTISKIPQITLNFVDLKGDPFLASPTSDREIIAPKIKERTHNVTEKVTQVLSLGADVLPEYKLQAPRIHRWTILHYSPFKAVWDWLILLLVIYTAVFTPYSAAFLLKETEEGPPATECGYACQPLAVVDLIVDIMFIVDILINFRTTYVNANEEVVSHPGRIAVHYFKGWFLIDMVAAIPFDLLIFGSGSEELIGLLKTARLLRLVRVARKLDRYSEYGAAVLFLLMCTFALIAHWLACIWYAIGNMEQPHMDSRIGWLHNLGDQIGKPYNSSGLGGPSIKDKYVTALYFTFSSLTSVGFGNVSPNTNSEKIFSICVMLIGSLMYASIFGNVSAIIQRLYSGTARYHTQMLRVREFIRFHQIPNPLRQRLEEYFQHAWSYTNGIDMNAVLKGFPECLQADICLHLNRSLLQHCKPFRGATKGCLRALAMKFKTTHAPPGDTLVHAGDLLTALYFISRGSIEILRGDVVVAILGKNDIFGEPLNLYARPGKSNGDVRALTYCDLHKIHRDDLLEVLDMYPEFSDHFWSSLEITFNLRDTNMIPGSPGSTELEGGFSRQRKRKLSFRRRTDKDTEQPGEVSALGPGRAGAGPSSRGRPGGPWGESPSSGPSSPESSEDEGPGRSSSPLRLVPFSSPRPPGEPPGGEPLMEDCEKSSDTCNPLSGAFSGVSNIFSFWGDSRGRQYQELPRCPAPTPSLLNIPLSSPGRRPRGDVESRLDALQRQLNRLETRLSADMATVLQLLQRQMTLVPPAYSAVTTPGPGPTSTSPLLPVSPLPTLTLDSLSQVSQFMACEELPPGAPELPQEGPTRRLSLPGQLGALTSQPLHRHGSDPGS
SMILES,"activity change, negative = inhibition",Potency
CCOc1ccc(NC(=S)Nc2ccc(OCC)cc2)cc1,2.09% (inactive),–
CCN(CC)CCCC(C)Nc1cc(/C=C/c2ccccc2Cl)nc2cc(Cl)ccc12 (configuration not stated),–,14.1 µM (active)
CC(C)NCC(O)COc1ccccc1-n1cccc1 (configuration not stated),–,14.1 µM (active)
CCCCC/C=C\C/C=C\C/C=C\CCCCC(=O)O,12.6% (inactive),–
COc1cc2c(cc1OC)[C@@H](Cc1cc(OC)c(OC)c(OC)c1)[N+](C)(CCCOC(=O)CC/C=C/CCC(=O)OCCC[N+]1(C)CCc3cc(OC)c(OC)cc3[C@H]1Cc1cc(OC)c(OC)c(OC)c1)CC2 (some centres not stated),3.85% (inactive),–
CCOC(=O)Cc1ccc(-c2ccccc2)cc1,-17% (inactive),–
CN(C)c1ccc(C(=C2C=CC(=[N+](C)C)C=C2)c2c(O)c(S(=O)(=O)[O-])cc3cc(S(=O)(=O)O)ccc23)cc1,11% (inactive),–
Cn1cc(NC(=O)c2cc(NC(=O)c3cc(NC=O)cn3C)cn2C)cc1C(=O)NCCC(=N)N,21.5% (inactive),–
CC(C)(Oc1ccc(C2CCCc3ccccc32)cc1)C(=O)O (configuration not stated),0.515% (inactive),–
CS(=O)(=O)c1ccc([C@@H](O)[C@@H](COC(=O)CN)NC(=O)C(Cl)Cl)cc1,1.5% (inactive),–
O=C(O)/C=C/C(=O)Nc1ccc(S(=O)(=O)Nc2nccs2)cc1,7.72% (inactive),–
CCCCCc1ccc(C)cc1O,-26% (inactive),–
CCCCCCCCCCCC(=O)N(CCO)CCO,16.8% (inactive),–
O=C1CCC(=O)N1CO,5.19% (inactive),–
O=C(/C=C/c1cccc(F)c1)NC1CC1,24.2% (inactive),–
COc1ccc(C(=O)CCC(=O)O)c2ccccc12,26.7% (inactive),–
N#Cc1ccc2c(c1)N(CCCN1CCC(O)CC1)c1ccccc1S2,–,14.1 µM (active)
O=C(O)CCC/C=C\C[C@@H]1[C@@H](/C=C/[C@@H](O)COc2cccc(C(F)(F)F)c2)[C@H](O)C[C@@H]1O,-8.02% (inactive),–
O=C(OCc1ccccc1)c1cccnc1,-26.5% (inactive),–

SMILES,"activity change, negative = inhibition",Potency
c1ccc2c(c1)OCC(CN1CCCCC1)O2 (configuration not stated),5.51% (inactive),–
c1ccc2c(c1)Sc1ccccc1N2CCN1CCCC1,–,15.8 µM (active)
C[C@@](Cc1ccc(O)c(O)c1)(NN)C(=O)O,–,inactive
[O]=[Bi][O][Bi]=[O],-2.04% (inactive),–
CC/C=C\C/C=C\C/C=C\C/C=C\C/C=C\C/C=C\CCC(=O)O,3.04% (inactive),–
C=Cc1ccc(S(=O)(=O)O)cc1,0.62% (inactive),–
FC(F)(F)C(F)(F)C(F)(F)C(F)(F)C(F)(F)F,-1.84% (inactive),–
NC(=O)Oc1ccc(Cc2ccccc2)cc1,9.93% (inactive),–
O=C(O)c1cc(N=Nc2ccc(O)c(C(=O)O)c2)ccc1O,17.1% (inactive),–
CC(=O)Oc1cccc(C(=O)O)c1OC(C)=O,0.118% (inactive),–
COC1=C(OC)C(=O)C(C/C=C(\C)CC/C=C(\C)CC/C=C(\C)CC/C=C(\C)CC/C=C(\C)CC/C=C(\C)CC/C=C(\C)CC/C=C(\C)CC/C=C(\C)CCC=C(C)C)=C(C)C1=O,1.35% (inactive),–
O=S(=O)(O)CC(S)CS (configuration not stated),21.4% (inactive),–
CC(CCc1ccc(O)cc1)NCC(O)c1ccc(O)cc1 (configuration not stated),–,1.78 µM (active)
CN(C)C=Nc1c(I)cc(I)c(CCC(=O)O)c1I,8.39% (inactive),–
O=P(O)(O)OC[C@H]1O[C@](O)(COP(=O)(O)O)[C@@H](O)[C@@H]1O,6.34% (inactive),–
CC(CN(C)C)CN1c2ccccc2Sc2ccc(C(F)(F)F)cc21 (configuration not stated),–,11.2 µM (active)
CNC(=O)C[C@@H](N)C(=O)N[C@@H](C(=O)N[C@@H]1C(=O)N2[C@@H]1SC(C)(C)[C@@H]2C(=O)O)c1ccc(O)cc1,14% (inactive),–
COc1cc(C)c(/C=C/C(C)=C/C=C/C(C)=C/C(=O)O)c(C)c1C,-41.8% (inactive),–

# Target: Luciferin 4-monooxygenase (Photinus pyralis) (UniProt P08659)
# Sequence (P08659 whole entry, looked up): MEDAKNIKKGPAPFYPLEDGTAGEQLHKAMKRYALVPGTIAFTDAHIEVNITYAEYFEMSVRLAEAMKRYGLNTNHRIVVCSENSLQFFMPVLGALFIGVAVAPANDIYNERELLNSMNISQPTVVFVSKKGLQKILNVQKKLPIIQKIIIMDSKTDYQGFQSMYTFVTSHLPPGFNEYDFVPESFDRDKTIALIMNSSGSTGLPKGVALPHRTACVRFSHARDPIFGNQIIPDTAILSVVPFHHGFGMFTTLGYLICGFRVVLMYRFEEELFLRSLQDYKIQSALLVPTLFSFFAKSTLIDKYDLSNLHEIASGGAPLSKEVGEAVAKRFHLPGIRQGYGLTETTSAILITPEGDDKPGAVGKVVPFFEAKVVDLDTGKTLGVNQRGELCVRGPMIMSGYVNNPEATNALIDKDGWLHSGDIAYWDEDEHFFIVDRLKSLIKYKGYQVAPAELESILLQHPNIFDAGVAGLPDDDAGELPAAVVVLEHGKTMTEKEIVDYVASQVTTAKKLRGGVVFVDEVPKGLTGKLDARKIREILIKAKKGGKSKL
# Assay: Biochemical firefly luciferase enzyme assay for NPC (AID 624030); also: nearly all actives have a fitted effect of over 70% in size;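 as to activity change, negative = inhibition: purified P. pyralis luciferase at 10 nM with luciferin and ATP substrate; 0% = DMSO and -100% = full luciferase inhibition by PTC124 control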
# Conditions: purified P. pyralis luciferase, luminescence, 5 min; series mostly up to 58.6 µM; activity change, negative = inhibition: at the top concentration
# In short: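 Direct inhibition of firefly luciferase enzyme (10 nM final, 50 mM Tris Acetate) assessed by luminescence within 5 minutes. Percent activity scaled between DMSO and PTC124 positive control, with concentration-effect curves classified by fit quality and response.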
SMILES,"activity change, negative = inhibition",Potency
CCOc1ccc(NC(=S)Nc2ccc(OCC)cc2)cc1,2.38% (inactive),–
CCN(CC)CCCC(C)Nc1cc(/C=C/c2ccccc2Cl)nc2cc(Cl)ccc12 (configuration not stated),11.9% (inactive),–
CC(C)NCC(O)COc1ccccc1-n1cccc1 (configuration not stated),2.49% (inactive),–
CCCCC/C=C\C/C=C\C/C=C\CCCCC(=O)O,3.19% (inactive),–
COc1cc2c(cc1OC)[C@@H](Cc1cc(OC)c(OC)c(OC)c1)[N+](C)(CCCOC(=O)CC/C=C/CCC(=O)OCCC[N+]1(C)CCc3cc(OC)c(OC)cc3[C@H]1Cc1cc(OC)c(OC)c(OC)c1)CC2 (some centres not stated),8.3% (inactive),–
CN(C)c1ccc(C(=C2C=CC(=[N+](C)C)C=C2)c2c(O)c(S(=O)(=O)[O-])cc3cc(S(=O)(=O)O)ccc23)cc1,–,14.4 µM (active)
Cn1cc(NC(=O)c2cc(NC(=O)c3cc(NC=O)cn3C)cn2C)cc1C(=O)NCCC(=N)N,-18.8% (inactive),–
CC(C)(Oc1ccc(C2CCCc3ccccc32)cc1)C(=O)O (configuration not stated),-21.3% (inactive),–
CS(=O)(=O)c1ccc([C@@H](O)[C@@H](COC(=O)CN)NC(=O)C(Cl)Cl)cc1,2% (inactive),–
O=C(O)/C=C/C(=O)Nc1ccc(S(=O)(=O)Nc2nccs2)cc1,-5.19% (inactive),–
CCCCCc1ccc(C)cc1O,-20% (inactive),–
CCCCCCCCCCCC(=O)N(CCO)CCO,-9.69% (inactive),–
O=C(/C=C/c1cccc(F)c1)NC1CC1,-14.1% (inactive),–
COc1ccc(C(=O)CCC(=O)O)c2ccccc12,-7.13% (inactive),–
N#Cc1ccc2c(c1)N(CCCN1CCC(O)CC1)c1ccccc1S2,8.85% (inactive),–
O=C(O)CCC/C=C\C[C@@H]1[C@@H](/C=C/[C@@H](O)COc2cccc(C(F)(F)F)c2)[C@H](O)C[C@@H]1O,-6.04% (inactive),–
c1ccc2c(c1)OCC(CN1CCCCC1)O2 (configuration not stated),0.798% (inactive),–
c1ccc2c(c1)Sc1ccccc1N2CCN1CCCC1,0.984% (inactive),–
[O]=[Bi][O][Bi]=[O],-0.225% (inactive),–
CC/C=C\C/C=C\C/C=C\C/C=C\C/C=C\C/C=C\CCC(=O)O,-7.13% (inactive),–
C=Cc1ccc(S(=O)(=O)O)cc1,-5.61% (inactive),–
FC(F)(F)C(F)(F)C(F)(F)C(F)(F)C(F)(F)F,-1.99% (inactive),–
NC(=O)Oc1ccc(Cc2ccccc2)cc1,-18.2% (inactive),–
O=C(O)c1cc(N=Nc2ccc(O)c(C(=O)O)c2)ccc1O,–,9.07 µM (active)
CC(=O)Oc1cccc(C(=O)O)c1OC(C)=O,-2.38% (inactive),–
COC1=C(OC)C(=O)C(C/C=C(\C)CC/C=C(\C)CC/C=C(\C)CC/C=C(\C)CC/C=C(\C)CC/C=C(\C)CC/C=C(\C)CC/C=C(\C)CC/C=C(\C)CCC=C(C)C)=C(C)C1=O,1.53% (inactive),–
CC(CCc1ccc(O)cc1)NCC(O)c1ccc(O)cc1 (configuration not stated),5.9% (inactive),–
O=P(O)(O)OC[C@H]1O[C@](O)(COP(=O)(O)O)[C@@H](O)[C@@H]1O,23.1% (inactive),–
CC(CN(C)C)CN1c2ccccc2Sc2ccc(C(F)(F)F)cc21 (configuration not stated),14.3% (inactive),–
CNC(=O)C[C@@H](N)C(=O)N[C@@H](C(=O)N[C@@H]1C(=O)N2[C@@H]1SC(C)(C)[C@@H]2C(=O)O)c1ccc(O)cc1,1.93% (inactive),–
